Growth data for 17 compounds are collected here from PubChem BioAssay (NCI).

Compounds without any hit were thinned out: in the full panel of roughly 83,000, 20% have a hit.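 The test compound was applied at a single concentration to cells in 96-well plates for 48 hours, and percent growth was recorded.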 Values without a mark were called inactive. Calls of active or inactive are those of the source. How the source made its calls: active means growth percent below 10; inactive means the rest.

Some test systems named below: BT-549 breast; MDA-MB-435 melanoma; SW-620 colon; MCF7 breast; HCT-116 colon; HCC-2998 colon; KM12 colon.
Experiment in all cases: NCI-60 one-dose screen, 48 h (100 = growth as untreated, 0 = no growth, -100 = all killed)
Holding throughout (conditions): 10 µM

With `CCN1CCCC1CNC(=O)c1ncc(-c2ccc(C(F)(F)F)cc2)c(NC2CCCCCC2)n1` (stereo not given), the growth in the test with BT-549 breast is 99.2%; in the test with MDA-MB-435 melanoma, 72.6%; in the test on SW-620 colon, 96.2%; in the test on MCF7 breast it was 43.6%; in the test on HCT-116 colon, 54.9%; in the test on HCC-2998 colon, 72.4%. The growth in the test on KM12 colon is 75.3%.

Consider `CN(C)CCS(=O)(=O)CCN(C)C`, for which the growth with BT-549 breast is 101%; in the test with MDA-MB-435 melanoma it was 116%; in the test with SW-620 colon, 94.5%; with MCF7 breast, 107%; with HCT-116 colon it was 96.9%; in the test with HCC-2998 colon, 102%. Also, the growth in the test with KM12 colon was 99.6%.

For the compound `COc1ccc(-c2nn(-c3cccc(NC(=O)c4cccc(C(F)(F)F)c4)c3)cc2-c2ccncc2)cc1Cl`, the growth was 35% in the test on BT-549 breast; -67.9% (active) with MDA-MB-435 melanoma; 36% in the test on SW-620 colon; 9.92% (active) in the test with MCF7 breast; 14.5% with HCT-116 colon; 33.6% in the test with HCC-2998 colon. Moreover, the growth with KM12 colon was 15.4%.

`CC(C)(C)c1cc(Br)cc(C(C)(C)C)c1O`: the growth in the test on BT-549 breast was 111%; with MDA-MB-435 melanoma it was 95.8%; in the test with SW-620 colon it was 112%; in the test on MCF7 breast it was 99%; with HCT-116 colon, 104%; in the test on HCC-2998 colon, 103%. Moreover, the growth in the test on KM12 colon was 105%.

For the compound `COc1cc(-c2nc(Nc3nc4ccccc4s3)[nH]c(=O)c2C#N)cc(OC)c1O`, the growth in the test with BT-549 breast is 98.1%; in the test with MDA-MB-435 melanoma it was 120%; in the test on SW-620 colon, 110%; in the test on MCF7 breast it was 95.7%; in the test on HCT-116 colon it was 94.7%; in the test with HCC-2998 colon, 104%. For the same compound, the growth in the test with KM12 colon is 114%.

Consider `CSc1nn(-c2ccccc2)c2ncnc(Oc3ccccc3)c12`, for which the growth in the test on BT-549 breast is 94.5%; with MDA-MB-435 melanoma it was 102%; with SW-620 colon it was 104%; with MCF7 breast, 107%; in the test with HCT-116 colon, 85.4%; in the test with HCC-2998 colon it was 102%.

Consider `C=C(Cl)[C@@](Cl)(CBr)CC[C@@H](Br)C(C)(C)Cl`, for which the growth in the test on BT-549 breast was 78.6%; in the test with MDA-MB-435 melanoma, -24.2% (active); in the test on SW-620 colon it was -61.7% (active); in the test with MCF7 breast, -51.7% (active); in the test on HCT-116 colon, -94.6% (active); in the test with HCC-2998 colon, -96.9% (active). Further, in the test on KM12 colon, the growth is -94.2% (active).

Regarding `COc1cc(C(=O)N2CCN(c3ccccc3OC)CC2)c(N)cc1OCCCN1CCN(c2ccccc2OC)CC1`, the growth was 94.4% in the test with BT-549 breast; 101% in the test on MDA-MB-435 melanoma; 90.6% in the test on SW-620 colon; 96% in the test with MCF7 breast; 81.9% with HCT-116 colon; 101% in the test with HCC-2998 colon. In the test on KM12 colon, the growth is 88.4%.

For the compound `S=C1SCC(c2ccccc2)S1` (stereo not given), the growth in the test with BT-549 breast is 109%; in the test on MDA-MB-435 melanoma, 102%; with SW-620 colon, 111%; in the test on MCF7 breast, 99.4%; in the test with HCT-116 colon, 107%; with HCC-2998 colon, 114%. Besides, the growth with KM12 colon is 117%.

As to `N#CCCN1C/C(=C/c2ccccc2)C(=O)/C(=C/c2ccccc2)C1`, the growth with BT-549 breast is 44.3%; in the test with MDA-MB-435 melanoma, -30.9% (active); with SW-620 colon, -24.9% (active); with MCF7 breast, -12% (active); in the test with HCT-116 colon it was -81.7% (active); in the test with HCC-2998 colon, -81% (active).

For `OCC1OC(n2cnc3c(N/N=C\c4ccccn4)ncnc32)C(O)C1O` (stereo not given), the growth was 44.3% with BT-549 breast; 23.6% in the test with MDA-MB-435 melanoma; 23.9% in the test on SW-620 colon; 16.8% with MCF7 breast; 11.9% in the test on HCT-116 colon; 10.9% with HCC-2998 colon. Also, in the test with KM12 colon, the growth was 26.7%.

For the compound `Clc1ccc(/C=C2\CCCC3=C2N=C2SC=NN2C3c2ccc(Cl)cc2)cc1` (stereo not given), the growth with BT-549 breast is 117%; in the test with MDA-MB-435 melanoma it was 76.7%; in the test on SW-620 colon, 94.1%; in the test on MCF7 breast it was 23.7%; in the test on HCT-116 colon it was 5.7% (active); in the test with HCC-2998 colon, 77.2%. The growth in the test on KM12 colon was 83.9%.

On to `COc1ccc2c(c1)sc1nc(-c3ccccc3)c(-c3ccc(O)c(OC)c3)n12`, for which the growth is 68.2% in the test on BT-549 breast; -24.6% (active) in the test with MDA-MB-435 melanoma; 39.9% in the test with SW-620 colon; 93.4% with MCF7 breast; 33.2% with HCT-116 colon; 42.5% in the test with HCC-2998 colon. Also, the growth in the test with KM12 colon was 37.1%.

`Clc1ccc(Nc2ccnc(NCCNc3ccnc4cc(Cl)ccc34)n2)cc1`: the growth with BT-549 breast was 40.8%; with MDA-MB-435 melanoma it was -90% (active); in the test with SW-620 colon, -10.5% (active); in the test on MCF7 breast, -74.6% (active); with HCT-116 colon, -71.3% (active); in the test on HCC-2998 colon, -89% (active). For the same compound, the growth with KM12 colon was 33.7%.

`Cc1[nH]nc2c1C(c1cnn(C)c1)C(C#N)=C(N)O2` (stereo not given): the growth was 102% with BT-549 breast; 101% in the test on MDA-MB-435 melanoma; 102% in the test with SW-620 colon; 98% in the test with MCF7 breast; 104% in the test with HCT-116 colon; 110% with HCC-2998 colon.

`COc1ccc(Cl)cc1-n1nnc(-c2nc3ccccc3[nH]2)c1N`: the growth was 98.8% in the test on BT-549 breast; 88.6% in the test on MDA-MB-435 melanoma; 75.6% in the test on SW-620 colon; 94.3% in the test on MCF7 breast; 55.4% with HCT-116 colon; 93.4% in the test on HCC-2998 colon.

For the compound `O=C(Nc1cccc(-n2cc(-c3ccncc3)c(-c3ccc(O)c(Cl)c3)n2)c1)c1cccc(C(F)(F)F)c1`, the growth in the test with BT-549 breast is 43.9%; in the test on MDA-MB-435 melanoma, 33.7%; in the test on SW-620 colon, 26.1%; in the test on MCF7 breast, 13.9%; in the test on HCT-116 colon, 21.7%; in the test with HCC-2998 colon, 25.7%. For the same compound, the growth with KM12 colon is 20.2%.
